# According to PubChem BioAssay:
# The source made the active and inactive calls. Unless noted, the rule behind the calls is not given here.
# What was measured:
# [1] = test system: XIP peptide (Xip251-270) binding; test: small-molecule binders of XIP peptide, primary screen, biochemical, small-molecule microarray, fluorescence 635/667 nm, 0.1 µg/mL protein (AID 1182); settings: fluorescent protein binding, 635 nm, higher = more signal, called active from +8 up or from −8 down
# XIP peptide (Xip251-270) = test: small-molecule binders of XIP peptide, primary screen, biochemical, small-molecule microarray, fluorescence 635/667 nm, 0.5 µg/mL protein (AID 1183); settings: small-molecule microarray binding, fluorescence 635 nm; higher = more signal
# [2] = Plasmodium falciparum growth inhibition, primary screen, strain 3D7, DAPI fluorescence, 100 nL (AID 1184);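 note: parasites grown inside human red blood cells in medium with human serum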; settings: P. falciparum 3D7 growth, 3 d, higher = more signal
# [3] = molecular target: Homeobox protein Hox-A13 (Mus musculus) (UniProt Q62424); test: inhibitors of HoxA13-DNA binding, primary screen, biochemical, fluorescence polarization, labeled oligonucleotide (AID 1185); settings: 15 min, higher = more signal, called active from +8 up or from −8 down
# Sequence of Homeobox protein Hox-A13 (Mus musculus) (Q62424 whole entry, looked up): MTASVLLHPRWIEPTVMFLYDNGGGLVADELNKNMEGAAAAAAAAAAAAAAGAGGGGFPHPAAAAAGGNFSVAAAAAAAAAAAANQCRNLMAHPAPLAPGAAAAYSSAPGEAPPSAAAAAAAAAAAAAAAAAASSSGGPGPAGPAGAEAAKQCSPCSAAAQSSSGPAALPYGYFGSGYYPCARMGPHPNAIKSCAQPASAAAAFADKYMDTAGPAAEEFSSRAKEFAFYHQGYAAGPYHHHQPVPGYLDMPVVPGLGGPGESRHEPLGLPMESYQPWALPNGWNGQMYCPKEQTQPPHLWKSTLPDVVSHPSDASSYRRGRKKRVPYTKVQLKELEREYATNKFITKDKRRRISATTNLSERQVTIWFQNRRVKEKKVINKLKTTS
# [4] = inhibitors of hydroxyurea-induced Chk1 phosphorylation, primary screen, imaging, HeLa, phospho-Chk1 antibody, percent positive cells (AID 1186); settings: hydroxyurea-induced phospho-Chk1 immunofluorescence imaging, higher = more signal
# [5] = inhibitors of hydroxyurea-induced Chk1 phosphorylation, primary screen, imaging, HeLa, phospho-Chk1 nuclear intensity (AID 1187); settings: hydroxyurea-induced phospho-Chk1 immunofluorescence imaging, higher = more signal
Structure (SMILES),composite z-score [1],composite z-score (XIP peptide (Xip251-270)),z-score [2],z-score [3],z-score [4],z-score [5]
Cc1ccc(S[C@]2(C(=O)NCC(F)(F)F)CC(=O)N(Cc3cc(C(F)(F)F)cc(C(F)(F)F)c3)[C@@H]2c2ccc(CO)cc2)cc1,-0.491 (inactive),0.584,1.2,-1.71 (inactive),0.0254 (inactive),0.474 (inactive)
N#Cc1ccc(NN2C(C(O)c3ccc(Br)cc3)C=CC3C(=O)N(c4ccccc4)C(=O)C32)cc1 (stereo not given),1.13 (inactive),0.529,0.401,-3.13 (inactive),0.0643 (inactive),0.0338 (inactive)
C=C(COC)C(=O)CC[C@@H](OC(C)=O)c1cccc(OCCO)c1,0.309 (inactive),-0.0276,-0.988,-3.69 (inactive),0.367 (inactive),-0.113 (inactive)
Cc1ccc(N2C(=O)c3ccccc3[C@@H](C(=O)NCCCN(C)C)[C@@H]2c2ccc(CO)cc2)nc1,1.9 (inactive),0.148,-0.235,-2.34 (inactive),0.026 (inactive),-0.303 (inactive)
O=C1C[C@]2(c3ccc([N+](=O)[O-])cc3)C(=O)N(C3CC3)c3cc(CO)ccc3[C@H]2N1CC12CC3CC(CC(C3)C1)C2,0.196 (inactive),0.463,-1.38,-0.902 (inactive),-0.0994 (inactive),-0.497 (inactive)
COc1cc2c(cc1O)C(C1CC1)N(C)CC2 (stereo not given),-0.198 (inactive),0.598,-0.871,-4.09 (inactive),0.2 (inactive),0.406 (inactive)
NC(=O)NCC#Cc1ccc2c(c1)[C@]1(C(=O)N2)[C@H](c2ccccc2OCCO)N2[C@H](c3ccccc3)[C@H](c3ccccc3)OC(=O)[C@H]2[C@@H]1C(=O)NC[C@H](O)c1ccccc1,0.427 (inactive),0.209,-0.521,-3.58 (inactive),-0.552 (inactive),-0.793 (inactive)
[N-]=[N+]=Nc1ccccc1C[C@]1(C(=O)NCC(O)CO)COC(c2ccc(OCCCO)cc2)=N1 (stereo not given in full),-0.0462 (inactive),0.106,-1.57,-6.04 (inactive),0.0856 (inactive),0.636 (inactive)
CCN(CC)c1ccc(N2CC=CC34O[C@@H]5/C=C\CCCOC(=O)C5[C@H]3C(=O)N(C(C)CO)[C@@H]4C2=O)cc1 (stereo not given in full),-0.322 (inactive),0.213,0.226,-5.97 (inactive),0.296 (inactive),0.804 (inactive)
CC(=O)N1CC2(CC2)CC1c1ccccc1 (stereo not given),0.485 (inactive),0.915,-0.0608,-1.06 (inactive),0.465 (inactive),0.444 (inactive)
CCOc1cc(C(O)C2C=CC3C(=O)NC(=O)C3N2Nc2ccc(Cl)cc2Cl)ccc1O (stereo not given),-0.736 (inactive),0.966,0.0361,-2.05 (inactive),0.394 (inactive),0.627 (inactive)
COC(=O)[C@]1(CCS(=O)(=O)c2ccccc2)N=C(c2ccc(OCCCO)cc2)O[C@@H]1c1ccccc1N=[N+]=[N-],1.48 (inactive),0.836,-2.36,-3.34 (inactive),-0.265 (inactive),-0.364 (inactive)
CCC1=C2CN(Cc3ccccc3)[C@@H](C(=O)Cc3ccccc3)C2C=CCC1 (stereo not given in full),0.932 (inactive),0.758,-1.75,-4.07 (inactive),0.313 (inactive),-0.119 (inactive)
[N-]=[N+]=Nc1ccccc1C[C@@]1(C(=O)N2CCOCC2)N=C(c2ccc(OCCCO)cc2)O[C@@H]1c1ccccc1,0.111 (inactive),0.765,-2.32,-5.84 (inactive),-1.05 (inactive),-1.34 (inactive)
COc1cccc(C)c1NC(=O)O[C@H]1[C@H](OC(=O)Nc2ccccc2-c2ccccc2)[C@H](OC(=O)Nc2ccccc2-c2ccccc2)[C@@H](OC)O[C@@H]1CO,0.201 (inactive),0.729,-2.51,-1.28 (inactive),-0.8 (inactive),-1.12 (inactive)
[N-]=[N+]=NCc1ccccc1[C@H]1OC(c2ccc(OCCCO)cc2)=N[C@@]1(Cc1ccccc1N=[N+]=[N-])C(=O)NCC(O)CO (stereo not given in full),0.665 (inactive),0.603,-2.31,-4.17 (inactive),-0.266 (inactive),0.0665 (inactive)
CCCCCCc1nc(Cc2cc(OC)c(OC)c(OC)c2)cc2c1[Si](C(C)C)(C(C)C)OC2,0.181 (inactive),0.0776,-2.67,-3.54 (inactive),-1.16 (inactive),-0.743 (inactive)
O=C1O[C@@H](c2ccccc2)[C@@H](c2ccccc2)N2[C@@H](c3ccc(O)cc3)[C@]3(C(=O)Nc4ccc(C#CCCO)cc43)[C@@H](C(=O)N3CCN(c4ncccn4)CC3)[C@H]12,0.678 (inactive),0.731,-2.11,-2.41 (inactive),-0.193 (inactive),0.058 (inactive)
COCCOC(=O)N1C(=O)[C@@]2(c3ccccc31)[C@H](C(=O)NC[C@H](O)c1ccccc1)[C@H]1C(=O)O[C@H](c3ccccc3)[C@H](c3ccccc3)N1[C@@H]2c1ccc(O)cc1,0.26 (inactive),0.819,-1.02,-3.48 (inactive),0.326 (inactive),0.653 (inactive)
COc1cccc(C)c1NC(=O)O[C@H]1[C@H](OC(=O)Nc2ccc3c(c2)OCO3)[C@@H](OC(=O)Nc2ccc3c(c2)OCO3)[C@@H](OC)O[C@@H]1CO,0.519 (inactive),-0.0963,-2.44,-10.8 (active),-0.088 (inactive),-0.224 (inactive)
COc1ccc([Si](C)(C)[C@@H]2[C@@H](CCO)O[C@]3(C(=O)N(Cc4ccccc4)c4ccc(N5CCOC5=O)cc43)[C@H]2C)cc1,0.849 (inactive),0.869,-2.79,-1.94 (inactive),-1.29 (inactive),-1.14 (inactive)
CN(C)C(=O)[C@]1(CCC(=O)OC(C)(C)C)N=C(c2ccc(OCCCO)cc2)O[C@@H]1c1ccccc1CN=[N+]=[N-],0.0464 (inactive),0.649,-2.39,-4.57 (inactive),-0.165 (inactive),0.152 (inactive)
O=C(C1N=C(c2ccc(OCCCO)cc2)N(c2ccccc2)O1)N1CCCCC1 (stereo not given),2.64 (inactive),0.814,-0.603,-3.7 (inactive),-0.216 (inactive),0.153 (inactive)
Cc1ccc(S[C@]2(C(=O)NCCN3CCOCC3)CC(=O)N(Cc3ccccc3Cl)[C@@H]2c2ccc(CO)cc2I)cc1,0.676 (inactive),0.433,-0.244,-2.18 (inactive),0.0327 (inactive),0.421 (inactive)
CCOC(=O)C[C@H]1[C@H](OC(=O)c2cc3ccccc3oc2=O)[C@@H](NC(=O)c2ccc3ccccc3n2)c2cc(OCCCO)ccc2N1C(=O)Cc1ccc(OC)cc1,-0.816 (inactive),0.71,-1.42,-3.15 (inactive),0.458 (inactive),-0.301 (inactive)
